Data on 20 compounds can be found in PubChem BioAssay (NCATS).

One assay relates to CRL-7250. The assay is described as follows: Cytotoxic Profiling of Annotated Libraries Using Quantitative High-Throughput Screening (AID 1296008). Also: potency is read from the fitted curve at half-maximal effect. As to max response: % is scaled to controls: 0 for no effect and ±100 for the full control effect. Conditions: Five cell lines viability, CellTiter-Glo ATP luminescence, 48-72 h; max response: stronger effect = lower value. The method, boiled down:
(§1)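 Cells exposed to compounds for 48 or 72 hr at 37 degrees Celsius. Viability read as ATP-coupled luminescence with CellTiter-Glo after 10 min at room temperature.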

For a further assay, the system named is HEK293. The assay is described as above. The note with it: Five cell lines viability, CellTiter-Glo ATP luminescence, 48-72 h; max response: stronger effect = lower value. The essentials:
as §1

For a further assay, the system named is KB-3-1. The description is as above. Conditions: Five cell lines viability, CellTiter-Glo ATP luminescence, 48-72 h; max response: stronger effect = lower value. The essentials: as §1
A further assay deals with NIH3T3. The assay is described as above. Conditions: Five cell lines viability, CellTiter-Glo ATP luminescence, 48-72 h; max response: stronger effect = lower value. The essentials:
as §1
For orientation: Cellular ATP, detected with luciferase, serves as a proxy for viable cell number.

Another assay has as its system HEK293T. The assay is described as follows: qHTS assay to identify novel small-molecules to repurpose for Merkel cell carcinoma treatment (AID 1296009). The note with it: MCC and control cell lines, CellTiter-Glo viability, 72 h; at 44.8 µM (top of the series) unless noted. The essentials: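 CellTiter-Glo luminescence after 72 hr compound exposure at 37 degree celsius gave cell viability. Libraries NPC and MIPE were run as 8- and 11-point dose responses; RLUs normalized to DMSO (negative) and no-cell (cytotoxicity) controls.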

The subject of the next assay is HaCat. The assay is described as follows: Cytotoxic Profiling of Annotated Libraries Using Quantitative High-Throughput Screening (AID 1296008). Also: potency is read from the fitted curve at half-maximal effect. As to max response: % is scaled to controls: 0 for no effect and ±100 for the full control effect. Conditions: Five cell lines viability, CellTiter-Glo ATP luminescence, 48-72 h; max response: stronger effect = lower value. The method, boiled down:
as §1

Records with an inconclusive call do not appear. Unmarked numbers belong to inactive results. The source made the active and inactive calls. Calls follow the shape of the dose curve; as a rule, active = well fitted inhibition curve with a large enough effect; inconclusive = small, poorly fitted or top-dose-only effect; inactive = flat fitted curve, though single readings scatter.
Also: nearly all actives have a fitted effect of over 60% in size.

For `COc1ccc(CCO[C@@H]2CCCC[C@H]2N2CC[C@@H](O)C2)cc1OC`, the max response was -6.87% in the assay on CRL-7250, 2.72% in the assay with HEK293 and 4.12% with KB-3-1. The compound was called inactive in the assay on NIH3T3.
On to `CCCCOC(=O)NC(=O)C1c2ccccc2Oc2ccccc21`, for which the figures for the max response in the assay with CRL-7250, in the assay on KB-3-1 and in the assay on NIH3T3 were -2.73%, 2.73% and -5.65%, respectively. For the same compound, the compound was called inactive in the assay with HEK293 and with HEK293T.
With `COC(=O)C1=CO[C@@H](O[C@@H]2O[C@H](CO)[C@@H](O)[C@H](O)[C@H]2O)[C@@H]2C(CO)=CC[C@]12O`, the max response with CRL-7250 is -2.05%; in the assay with KB-3-1, 9.91%; in the assay on NIH3T3, 1.93%. In addition, the compound was classed as inactive with HEK293. Further, the outcome in the assay on HEK293T was “inactive [at 17.4 µM]”.
With `O=C(O)c1ccccc1NC(=O)N1CCC(c2ccccc2C(F)(F)F)CC1`, the compound was called inactive in the assay with CRL-7250, with HEK293, in the assay on NIH3T3 and in the assay on HEK293T. The max response with KB-3-1 is -2.67%.
In the case of `CC(NC(=O)C(O)C(C)C)C(=O)NC1C(=O)N(C)CCc2ccccc21` (centres undefined), the max response in the assay with CRL-7250 was -0.526%. The outcome in the assay on HEK293, in the assay with KB-3-1, in the assay with NIH3T3 and in the assay on HEK293T was inactive.
For `CN(C)CCn1cc(S(=O)(=O)c2cccc(F)c2)c2cccnc21`, the outcome in the assay on CRL-7250, with HEK293 and with HEK293T was inactive. The max response in the assay with KB-3-1 was 1.25%; in the assay on NIH3T3, -4.92%.
Consider `CC(=O)C=C=C1C(C)(C)CC(O[C@@H]2O[C@H](CO)[C@@H](O)[C@H](O)[C@H]2O)CC1(C)O` (some centres undefined), for which the compound was classed as inactive with CRL-7250, with HEK293 and in the assay with HEK293T. Besides, the values for the max response with KB-3-1 and with NIH3T3 were 0.592% and 4.66%, respectively.
With `CC1CC(O)C2(OC1=O)OC1C(O)C3C4CCC5CC(OC6OC(CO)C(O)C(O)C6OC6OC(C)C(O)C(O)C6O)CCC5(C)C4CCC3(C)C1C2C` (centres undefined), in the assay with CRL-7250, the max response was -9.09%. The call with HEK293, with KB-3-1 and in the assay on NIH3T3 was inactive. The outcome in the assay on HEK293T was “inactive [at 17.4 µM]”.
Consider `COc1cc2c(cc1OC)[C@@H]1[C@H](O)[C@@H](OC)C=C3CCN(C2)[C@H]31`, for which the Potency was 12.8 µM (active) with CRL-7250, 7.18 µM (active) in the assay with KB-3-1 and 3.6 µM (active) in the assay with NIH3T3. Moreover, the max response in the assay on HaCat is -24.8%.
With `C[C@]12C[C@@H](O)[C@@H]3C[C@@]1(O[C@@H]1O[C@H](CO)[C@@H](O)[C@H](O)[C@H]1O)[C@]3(COC(=O)c1ccccc1)C(=O)O2`, the max response is -9.75% in the assay on CRL-7250 and 4.54% in the assay with KB-3-1. Also, the compound was classed as inactive with HEK293 and in the assay on NIH3T3. The outcome in the assay on HEK293T is “inactive [at 17.4 µM]”.
Take `Cc1ccc(Cc2c(C)nc3nc(SCC(=O)NCCN4CCNCC4)nn3c2C)cc1`: the outcome in the assay on CRL-7250 and in the assay with KB-3-1 was inactive. In addition, the max response was -12.4% in the assay with HaCat and -3.32% with NIH3T3.
In the case of `CC1CCN(C(=O)CC#N)CC1N(C)c1ncnc2[nH]ccc12` (centres undefined), the max response in the assay on CRL-7250 is 0.271%. Further, the compound was classed as inactive in the assay on HEK293, in the assay with KB-3-1 and in the assay on HEK293T.
With `Nc1nc(-n2cc(C(=O)O)c(=O)c3cc(F)c(N4CC(O)C4)c(Cl)c32)c(F)cc1F`, the figures for the max response in the assay on CRL-7250, in the assay with KB-3-1 and in the assay on NIH3T3 were -9.26%, -18.7% and 2.73%, respectively. Moreover, the compound was classed as inactive in the assay with HEK293 and in the assay on HEK293T.
In the case of `CC1C=CC2CCCCC2C1CCC1CC(O)CC(=O)O1` (centres undefined), the max response is -5.84% in the assay on CRL-7250, 3.85% in the assay on KB-3-1 and -16% with NIH3T3. For the same compound, the result in the assay with HEK293 and in the assay with HEK293T was inactive.
Regarding `CC1=CC(=O)CC2C1(O)CCC(C)C21CC(c2ccoc2)OC1=O` (centres undefined), the max response was -9.3% in the assay on CRL-7250, -50.8% in the assay on HaCat, -1.68% with KB-3-1 and -0.573% in the assay on NIH3T3.
For the compound `CC(O)/C=C/C1(O)C(C)C(O[C@@H]2O[C@H](CO)[C@@H](O)[C@H](O)[C@H]2O)C(O)CC1(C)C` (some centres undefined), the max response with CRL-7250 was 0.975%; in the assay on KB-3-1 it was -3.24%. Moreover, the compound was classed as inactive in the assay on HEK293 and with NIH3T3. In the assay with HEK293T, the outcome was “inactive [at 17.4 µM]”.
Take `C[C@@H]1CCC2C(C)(C)[C@H](O)CC[C@]2(C)[C@@]12Cc1c(O)cc3c(c1O2)CNC3=O` (some centres undefined): the max response in the assay on CRL-7250 is -75.1%; with HaCat it was -68.6%; with KB-3-1, 9.73%; in the assay with NIH3T3, -63%.
On to `OC1CCC(Nc2ncc3nc(Nc4c(F)cc(F)cc4F)n([C@H]4CCOC4)c3n2)CC1` (some centres undefined), for which the max response with CRL-7250 was -2.71%; with NIH3T3 it was 3.11%. The outcome in the assay on HEK293, in the assay with KB-3-1 and in the assay on HEK293T was inactive.
Regarding `CC1CC2OC3(OC2C(C)(C)O)C1C1(C)CCC24CC25CCC(O[C@@H]2OC[C@@H](O)[C@H](O)[C@H]2O)C(C)(C)C5CC=C4C1(C)C3O` (some centres undefined), the max response in the assay on CRL-7250 was -7.03%; in the assay with KB-3-1 it was 5.34%; with NIH3T3, 0.0478%. Further, the result in the assay with HEK293 was inactive. In addition, the outcome in the assay on HEK293T was “inactive [at 17.4 µM]”.
Take `C[C@H](Nc1ncnc2nc[nH]c12)c1cc2ccc(F)cc2nc1-c1ccccn1`: the max response is -2.06% in the assay with CRL-7250 and -0.749% in the assay with NIH3T3. Also, the compound was called inactive in the assay with HEK293, with KB-3-1 and in the assay with HEK293T.
